Screening results deposited in PubChem by Broad Institute.
aSyn UTR act = Activators via SNCA 5'UTR binding, MLPCN | alpha-synuclein 5'UTR reporter, activators screen | activity score, % (tested at 7.5 µM), hits read low | hit rate 7.1% among 300,000 | AID 1814; in the data active = activity score below about -60%
Starred values were filed as active, the others as inactive. Not all results are given here.

SMILES | aSyn UTR act
CSc1ccccc1NC(=O)c1cc(-c2cccs2)on1 | -235*
Cc1cc(NC(=O)c2ccc(NC(=O)C3CCCO3)cc2)ccc1Br (stereo unspecified) | -121*
Cc1ccc(OCc2ccc(C(=O)Nc3nccs3)o2)cc1C | -110*
Cc1ccc(NC2(C#N)C(=O)Nc3ccccc32)cc1C (stereo unspecified) | -89*
CCN1CCN(c2ccc(NC(=O)c3ccc4c(c3)[nH]c(=O)n4Cc3ccc(F)cc3)cc2)CC1 | -68*
Cc1ccc2oc(-c3ccccc3)nc2c1 | -188*
Cc1nc(CNC(=O)c2cc(COc3c(F)cccc3F)on2)cs1 | 41
O=C(Nc1ccccc1)c1ccc(-c2ccccc2)s1 | -215*
COc1ccc(COC(=O)N/N=C/c2cccs2)cc1 | -66*
O=C(CSc1nc2ccccc2[nH]1)c1ccc2c(c1)OCO2 | -140*
CCn1c(/C=C/c2ccccc2Cl)nc2ccccc2c1=O | -191*
COc1ccccc1-c1ccc(SCc2ccccc2)nn1 | -140*
CC(C)(C)SCCNC(=O)/C=C/c1ccccc1 | -113*
Nc1ccc2c(c1)COc1ccccc1O2 | -133*
c1ccc(N2CCN(c3nc4cc5c(cc4s3)OCO5)CC2)cc1 | -142*
O=C(Nc1ccc(Cl)c([N+](=O)[O-])c1)c1ccco1 | -67*
CCCN1Cc2cccc(C(=O)Nc3ccc(-c4nc5ccccc5[nH]4)cc3)c2C1=O | -62*
Cc1ccc(C(=O)c2cc([N+](=O)[O-])ccc2N2CCN(C)CC2)cc1 | 59
COC(=O)c1ccc(C)c(NS(=O)(=O)c2ccc3c(c2)OCCO3)c1 | 94
CCOC(=O)c1ccc(NC(=O)C(=O)NCc2ccco2)cc1 | -82*
O=C(CSc1ccc(C(F)(F)F)cc1[N+](=O)[O-])Nc1ccccc1 | -75*
CC1(C)CC(NC(=O)COc2ccccc2Cl)CC(C)(C)N1 | -66*
COc1ccc2cc3cc(C(=O)N4CC(C)CC(C)C4)oc3nc2c1 (stereo unspecified) | -125*
O=c1sc(N2CCN(c3ccccc3F)CC2)nc2ccsc12 | -192*
C/C(=N\NC(=O)c1c[nH]c2ccccc12)c1ccco1 | -174*
SMILES | aSyn UTR act
CCOC(=O)c1c(C)oc2c1c1c(c3ccccc32)OCN(CCCC(=O)O)C1 | -108*
C/C(NC(=O)c1cccs1)=C1\C(=O)C[C@@H]2[C@H]1C2(C)C | -118*
COc1ccc(OC)c(Nc2nc(NCCO)c3ccccc3n2)c1 | -68*
CC(=O)c1ccc(Nc2ccc(-c3ccccc3F)nn2)cc1 | -172*
Cc1ccc2oc(C(=O)NCCCN3CCOCC3)c(C)c2c1 | -95*
O=C(/C=C/c1ccco1)Nc1ccccc1N1CCCC1 | -80*
O/N=C/c1ccc(OCc2ccccc2)c(Cl)c1 | -104*
COc1ccccc1-c1nnc2sc(-c3ccc(N(C)C)cc3)nn12 | 99
CC1C/C(=C/c2ccncc2)C(=O)/C(=C/c2ccncc2)C1 (stereo unspecified) | -107*
CC(=O)N1N=C(c2ccc(C)cc2)CC1c1ccc2c(c1)OCO2 (stereo unspecified) | -133*
Cc1ccc(-n2nnc(-c3cc4ccccc4n3C)n2)cc1 | -88*
CC(C)c1cc(C(=O)NCCc2ccccc2)no1 | -201*
CCCc1ccc(OCc2nc(-c3ccc(NC(=O)c4cccs4)cc3)no2)cc1 | -169*
Cc1ccccc1-c1noc(C2CCCCC2)n1 | -71*
COc1cc(NC(=O)c2ccccc2Cl)ccc1NC(=O)c1cccs1 | -143*
Cc1ccc(C(=O)Nc2scc(-c3ccccc3)c2C(=O)O)cc1 | -92*
O=C(NNC(=O)c1ccccc1OCc1ccc(F)cc1)c1ccccc1O | 68
Oc1ccc2ccccc2c1N=Nc1ccccn1 | 75
CCCc1cc2c(=O)c(-c3ccccn3)coc2cc1OC | -158*
Cc1ccc(Nc2nc3ccccc3s2)cc1 | -171*
Fc1cccc(Nc2ncnc3c2cnn3-c2ccccc2)c1 | -173*
COc1ccc(-c2noc(CCCC(=O)O)n2)cc1 | 89
Clc1c(CSc2nc3ccccc3o2)nc2ccccn12 | -117*
COc1cnc(-c2ccccn2)nc1N(C)c1ccccc1 | 89
O=C1c2ccc3c4c(ccc(c24)C(=O)N1CCCCO)C(=O)N(CCCCO)C3=O | 111
SMILES | aSyn UTR act
COc1ccccc1Nc1nnc(SCC(=O)N2CCCC2)s1 | -77*
O=C(Cc1ccccc1)Nc1ccc(NC(=O)c2ccco2)nc1 | -149*
COC(=O)c1c(-c2ccccc2)csc1NC1=NS(=O)(=O)c2ccccc21 | -121*
CCCCCCCCCCOC(=O)Cn1c(COc2cccc(C)c2)[n+](C)c2ccccc21 | 65
Cn1c(SCc2ccc(C#N)cc2Cl)nc2ccccc21 | -176*
CCOc1ccc(/C=C/C(=O)Nc2ccccc2C(F)(F)F)cc1 | -76*
On1c(-c2ccc(Cl)cc2)nc2ccccc21 | -146*
O=C(Nc1cc2c(cc1Cl)OCCO2)c1ccco1 | -163*
Nc1c(C(=O)NCc2ccccc2)sc2nc(N3CCOCC3)c3c(c12)CCCC3 | 65
O=C(COc1ccccc1)Nc1ccc(NC(=O)c2ccco2)cc1 | -65*
CC(=O)Nc1ccccc1/C=C/c1ccc2c(C)ccc(O)c2n1 | -64*
C/C(=N\NC(=O)c1ccc(O)cc1)c1cccc(NC(=O)c2ccc(Cl)cc2)c1 | -161*
Cc1csc(Nc2ccccc2)[n+]1-c1ccccc1 | -69*
O=C1/C(=C/c2cccnc2)CCc2c1[nH]c1ccccc21 | -126*
Clc1ccc(-c2cnc3ccccc3n2)cc1 | -208*
CCc1ccc(-c2csc(-c3c[nH]c4ccccc34)n2)cc1 | -308*
Cc1ccc(C(=O)Nc2nnc(-c3ccncc3)o2)cc1 | -82*
N/C(=N\OC(=O)c1ccccc1F)c1cccc([N+](=O)[O-])c1 | -183*
CCN(CC)CCCNC1=C(Cl)C(=O)c2ccccc2C1=O | 76
Cc1cc(OCC(=O)NC2CCCCC2)ccc1Cl | -62*
Cc1cc(NC(=O)c2ccc([N+](=O)[O-])cc2)no1 | -130*
NNc1nc(Nc2ccccc2)nc(Nc2ccccc2)n1 | -117*
Cc1ccc(C(=O)Nc2cccc(Oc3ccccc3)c2)o1 | -126*
Cc1cc2ccccc2n1CCNC(=O)c1ccccc1 | -114*
CCCCOc1ccc(C(=O)N2CCCC2)cc1 | -63*
SMILES | aSyn UTR act
COc1ccc(-c2csc(-n3cccn3)n2)cc1 | -153*
C/C(=C\c1ccccc1)C(=O)Nc1ccc(Cl)cn1 | -180*
CCOC(=O)c1sc(=NC(=O)c2ccc(C)c(C)c2)n(C)c1C | -283*
O=C(Nc1ccccc1)Nc1cccc2cccnc12 | -178*
CCC(C)c1ccc(N(C(=O)c2ccco2)C(C(=O)NC2CCCC2)c2cccnc2)cc1 (stereo unspecified) | -115*
COc1ccc(OC)c(C(=O)/C=C/c2ccccc2C(F)(F)F)c1 | -198*
CC(=O)c1ccc(NC(=O)c2noc3c2CCCCC3)cc1 | -87*
COc1cccc(NC(=S)NC(=O)/C=C/c2ccco2)c1 | -114*
Cc1ccc(/C(N)=N/OC(=O)/C=C/c2ccccc2)cc1 | -63*
Cc1coc2c1C(=O)C(=O)c1c-2ccc2c(C)cccc12 | -64*
O=C(Cc1cccs1)Nc1nc(-c2ccccc2)cs1 | -81*
c1ccc2c(c1)CCN(c1nc3cc4c(cc3s1)OCO4)C2 | -122*
Clc1ccc2nc(N3CCCCC3)[nH]c2c1 | -123*
O=C1NC(=Nc2ccccc2)S/C1=C/c1cccs1 | -117*
C/[N+]([O-])=C/c1c(OCc2ccc(Cl)cc2Cl)ccc2ccccc12 | -72*
O=C(Nc1nccs1)c1ccc(Br)s1 | -153*
CC(=O)Nc1cccc(OCC(=O)Nc2ccc(F)cc2)c1 | -78*
